Measured values as given in PubChem BioAssay AID1117319 (Southern Research Institute, 2015).
Where “and” joins values, the source holds several entries; their conditions need not be identical. Equal values may be shown once. The whole screen tested about 260,000 compounds, of which about 1,500 (0.58%) were called active. Not shown: some 5% with an inconclusive outcome.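 Rule for the calls: active = inhibition above a set limit at one or more doses, reproduced on every date tested; inconclusive = results disagree between test dates, or hit never tested in dose response; inactive = the rest.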 The list is a sample of the results. Potency and affinity values are given separately.

target: Virion infectivity factor (Human immunodeficiency virus type 1 group M subtype B (isolate BH10)) + Virion infectivity factor (Human immunodeficiency virus type 1 group M subtype B (isolate BRU/LAI)) + Virion infectivity factor (Human immunodeficiency virus type 1 group M subtype B (isolate PCV12)) + Virion infectivity factor (Human immunodeficiency virus type 1 group M subtype B (isolate HXB2)) + DNA dC->dU-editing enzyme APOBEC-3G (Homo sapiens) (UniProt P69720+P69721+P69722+P69723+Q9HC16); assay: inhibitors of Vif binding to APOBEC3G peptide, primary screen, biochemical, TR-FRET, GST-Vif 1-94, biotin-A3G peptide, dose response retest (AID 1117319); details: active compounds read high;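 note: Vif residues 1-94 fused to GST binding biotinylated APOBEC3G peptide 110-148; 0% = full assay without inhibitor and 100% = GST in place of GST-Vif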

inhibition, inactive:
Cc1ccc(C(CC(=O)N2CCCCC2)c2ccccc2)c(O)c1C (centres undefined) -1.48%, COc1cc(Cl)c(C)cc1NC(=O)CN1C(=O)C2CCCCC2C1=O (centres undefined) -15.8%, O=C(NCC1CCCO1)c1ccc(CS(=O)(=O)c2ccc(Cl)cc2)o1 (centres undefined) 0.48%, Cc1ccc(CC(=O)NNC(=O)c2cccs2)cc1C -2.08%, COc1ccc(C(Nc2ccccn2)c2oc(CO)cc(=O)c2O)cc1 (centres undefined) 20.9%, O=c1cc(CO)oc(C(Nc2ccccn2)c2ccc(C(F)(F)F)cc2)c1O (centres undefined) 10.8%, CN(c1ccccc1)S(=O)(=O)c1ccc(C(=O)NCC2CCCO2)cc1 (centres undefined) 6.12%, Cc1ccc2c(c1)n([O-])c1c([n+]2=O)CCCC1 1.62%, O=[n+]1c2c(n([O-])c3cc(F)c(N4CCCC4)cc31)CCC2 25.7%, O=[n+]1c2c(n([O-])c3ccccc31)CCCC2 9.07%, O=[n+]1cc(-c2ccc(Br)cc2)n([O-])c2c1CCC2 3.02%, O=[n+]1c2c(n([O-])c3cc(Br)ccc31)CCCC2 30%, O=[n+]1c2c(n([O-])c3c1CCCC3)CCCC2 3.36%, CCOc1ccc2c(c1)n([O-])c1c([n+]2=O)CCCC1 23.4%, O=[n+]1c2c(n([O-])c3cc(F)ccc31)CCCC2 11.7%, Cc1ccc2oc3nc(C)c(C(=O)O)cc3c(=O)c2c1 3.05%, CCN(CC)CCn1c(=S)[nH]c2cc(C(=O)NCCc3ccc(OC)c(OC)c3)ccc2c1=O -5.2%, S=c1[nH]nc2nnc3ccccc3n12 -8.57%, COCCN1C(=O)c2[nH]nc(-c3ccccc3O)c2C1c1ccc(OC)cc1 (centres undefined) 4.2%, CCOC(=O)C1=C(C)N(C)C(=S)NC1c1cc(OC)ccc1OC (centres undefined) 29.4%, Cc1ccc(NC(=O)N2CCC(C(=O)Nc3ccc(C)cc3C)CC2)cc1 -2.75%, COC(=O)C1CCN(S(=O)(=O)c2c[nH]c(=O)[nH]c2=O)CC1 -3.67%, CC(C)CN(CC(C)C)S(=O)(=O)N1CCC(C(=O)N2CCc3ccccc3C2)CC1 10.1%, O=C(CSc1ccc2nnc(-c3ccccn3)n2n1)N1CCOCC1 5.93%, CCOC(=O)C=Nc1c(N)n(C)c(=O)n(C)c1=O -1.01%, CCCCSc1c(C)c2cc3c(cc2[nH]c1=O)OCO3 -11.4%, COc1cc(C(=O)NCc2ccco2)cc(OC)c1OC -2.63%, COc1cc(C(=O)NC(=S)NCc2ccco2)cc(OC)c1OC 5.31%, Cc1ccc(/C=C2\CCC3=C2OC(N)=C(C#N)C3c2ccc(C)cc2)cc1 (centres undefined) 20.9%, N#CC1=C(N)OC2=C(CC/C2=C\c2ccccc2)C1c1ccccc1 (centres undefined) 22.4%, CCOC(=O)N1CCN(C(=O)CN(Cc2ccccc2)S(=O)(=O)c2ccc(OC)c(Cl)c2)CC1 -0.5%, O=C(OCc1nc2scc(-c3ccccc3)c2c(=O)[nH]1)c1cc([N+](=O)[O-])ccc1Cl 1.37%, CCN(CC)CCNC(=O)Cn1nc(Cc2cccnc2)c2ccccc2c1=O -0.43%, O=C(Nc1cccc2c1CCCC2)C1CCCN(S(=O)(=O)c2cccc3nonc23)C1 (centres undefined) 22.9% and -4.27%, N#CC1=C(Nc2ccccc2)SC=C(c2ccccc2)N=C1N1CCOCC1 23.5%, N#CC1=C(Nc2ccccc2)SC=C(c2ccc(F)cc2)N=C1N1CCOCC1 -6.08%, COc1ccc(CCNC(=O)CC(Cc2ccc(C)cc2)C(=O)O)cc1OC (centres undefined) -5.29%, CCc1ccc(C(=O)COC(=O)c2cnc(C)cn2)cc1 2.17%, COc1ccc(N=C2S/C(=C\c3ccc(C)s3)C(=O)N2CC(C)C)cc1 -0.05%, CCCN1C(=O)/C(=C/c2ccc(C)o2)SC1=Nc1ccc(OC)cc1 23.9%, Cc1cccc(Cc2ccc(Cl)nn2)c1 3.42%, COc1cc(CCCN2C(=O)C(=O)NC[C@@H]2c2ccccc2)cc(OC)c1OC -0.8%, COc1cccc(CN2CCN(Cc3cccc4nonc34)CC2CCO)c1 (centres undefined) -3.03%, Cc1ccccc1CN1C[C@@H]2C[C@@H](c3cn[nH]c3-c3ccc(F)cc3)N3CCC[C@@]23C1=O 6.1%, O=S(=O)(Nc1nc2ccccc2nc1N1CCN(c2ccccc2)CC1)c1ccc(F)cc1 10.6%, CN1CCN(c2nc3ccccc3nc2NS(=O)(=O)c2ccc(Br)cc2)CC1 4.67%, CC(C)CNC(=O)COCc1cc(-c2ccc3c(c2)OCO3)on1 5.26%, COc1ccc(Cl)cc1C(=O)OCC(=O)NC(=O)c1cccn1C -9.04%, COc1ccc(S(=O)(=O)N2CCCC2CNC(=O)C(=O)NCc2ccccc2)cc1 (centres undefined) -0.59%, CCC(=O)NCC(c1ccco1)N1CCN(c2ccc(OC)cc2)CC1 (centres undefined) 2.46%, CCc1ccc(C(=O)Nc2cc(C)ccc2F)s1 -4.32%, O=C1NCCc2c1[nH]c1ccccc21 18.5%, c1ccc2c3c([nH]c2c1)CCNC3 -5.47%, COc1cc2[nH]c(=O)n(CCCCCC(=O)N3CCN(c4ccccn4)CC3)c(=O)c2cc1OC -2.43% and 26.2%, CCC(=O)N1CC2(CC(c3cccc(NC(=O)CC(c4ccccc4)c4ccccc4)c3)=NO2)C[C@H]1C(N)=O (some centres undefined) 4.04%, Cc1cccc(-n2c(SCC(=O)NCc3ccc4c(c3)OCO4)nc3ccccc3c2=O)c1 19.8%, COc1ccccc1-n1c(SCC(=O)c2ccc(O)cc2O)nc2cc([N+](=O)[O-])ccc21 11.3%, O=C(CSc1nc2ccccc2c(=O)n1-c1ccccc1)NCc1ccc2c(c1)OCO2 -2.26%, CC(Sc1nc2cc([N+](=O)[O-])ccc2n1-c1ccc(F)cc1)C(=O)NCc1ccc2c(c1)OCO2 (centres undefined) -9.4%, O=C(CN1CCN(c2ccccc2)CC1)c1c[nH]c2ccccc12 -7.04%, COc1cccc(/C=C2\Oc3cc(OC(=O)N4CCOCC4)ccc3C2=O)c1 0.99%, O=C(CN(CCO)Cc1ccccc1)N1CCN(S(=O)(=O)c2ccccc2)CC1 0.45%, C/C=C/c1ccc(OCCCn2cncn2)c(OC)c1 -2.59%, COC(=O)C1=C(C)NC(C)=C(C(=O)OC)C1c1cc2cc(C)ccc2[nH]c1=O -2.33%, COc1ccc(C2C(C#N)=C(N)Oc3c2ccc2cccnc32)cc1OC (centres undefined) 18.2%, Cc1ccc(C(=O)Nc2ccc3[nH]c(=O)[nH]c3c2)c(C)c1 -1.2%, C=CCn1c(SCc2nc3ccccc3[nH]2)nnc1-c1cccc(OC)c1 7.4%, Cc1nc2ccc(S(=O)(=O)NCC(=O)NCCN3CCCCCC3)cc2s1 -0.42%, Cc1nc(N2CCOCC2)c2c3c(sc2n1)CCC3 -7.05%, CSc1nc(N2CCOCC2)c2c3c(sc2n1)CCCC3 2.91%, C=CCN(C(=O)c1csnn1)C(C(=O)NC(C)(C)C)c1ccncc1 (centres undefined) 8.31%, O=C(c1ccc(CNS(=O)(=O)c2ccccc2)cc1)N1CCN(c2ccccn2)CC1 5.22%, Oc1ccc2ccccc2c1N=Nc1ccc(F)cc1 7.15% and 5.32%, Oc1[nH]c2ccccc2c1N=Nc1ccc(F)cc1 -2.74%, CCOC(=O)CC(NC(=O)c1cccs1)c1ccc(C)cc1 (centres undefined) -0.96%, CCCCOc1ccccc1C1NC(=O)CCC1[N+](=O)[O-] (centres undefined) -4.07%, COc1ccccc1/C=C/C=N/NC(=O)Cc1cccs1 -10.6%, O=C(Cc1cccs1)N/N=C/C=C/c1ccccc1 4.16%, O=C(N/N=C/C=C\c1ccco1)c1cccs1 2.49%, O=C(CNC(=O)c1cccs1)N/N=C/c1ccco1 10.8%, O=C(c1ccncc1)N1N=C(C2CC2)CC1(O)C(F)(F)F (centres undefined) -2.38%, CCOC(=O)c1c(C)oc(=O)c(CC)c1O -0.93%, Cc1ccc(S(=O)(=O)N2C[C@H]3C(=O)C[C@@H](c4ccc(Cl)cc4)N(S(=O)(=O)c4ccccc4C)[C@H]3C[C@H]2c2ccccc2)cc1 -0.22%, O=C(CSCc1c(Cl)cccc1Cl)NN=C1CCCC1 15.1%, CCOC(=O)C1CCCN(c2c(NCC3CCCN3CC)c(=O)c2=O)C1 (centres undefined) 1.77%, CC(=O)N1Cc2ccccc2CC1C(=O)NCc1ccccc1F (centres undefined) 0.3%, CCCNC(=O)c1ccc2nc(-c3ccccc3)c(-c3ccccc3)nc2c1 -1.93%, CCOCCCNC(=O)c1ccc2nc(-c3ccc(OC)c(OC)c3)c(-c3ccc(OC)c(OC)c3)nc2c1 -0.07%, O=C(O)c1ccc2nc(-c3ccco3)c(-c3ccco3)nc2c1 -0.3%, O=C(NCCO)c1ccc(Cl)c(Cl)c1 -3.78%, CCc1nc2ccc(C(=O)NCCc3ccco3)cc2nc1CC 9.44%, C=CCNC(=O)c1ccc2nc(-c3ccccc3)c(-c3ccccc3)nc2c1 -4.35%, O=C(NC1CCCCC1)c1cc(-c2ccco2)on1 2.76%, CCc1nc2ccc(C(=O)NCc3ccco3)cc2nc1CC 3.69%
